FLuc counter = inhibits or activates purified firefly luciferase, miR-21 counter-screen. P08659. purified FLuc, Km substrates, luminescence inhibition. Potency, µM (series often up to 57.5 µM), inactives show at the highest dose activity change, negative = inhibition, hits mostly inhibitors. 360,000 compounds, 6.9% hits. AID 588342;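 note: plate controls were vehicle for no effect and reference inhibitor for full effect; nearly all actives have a fitted effect of over 55% in size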
Target sequence (P08659 whole entry, looked up): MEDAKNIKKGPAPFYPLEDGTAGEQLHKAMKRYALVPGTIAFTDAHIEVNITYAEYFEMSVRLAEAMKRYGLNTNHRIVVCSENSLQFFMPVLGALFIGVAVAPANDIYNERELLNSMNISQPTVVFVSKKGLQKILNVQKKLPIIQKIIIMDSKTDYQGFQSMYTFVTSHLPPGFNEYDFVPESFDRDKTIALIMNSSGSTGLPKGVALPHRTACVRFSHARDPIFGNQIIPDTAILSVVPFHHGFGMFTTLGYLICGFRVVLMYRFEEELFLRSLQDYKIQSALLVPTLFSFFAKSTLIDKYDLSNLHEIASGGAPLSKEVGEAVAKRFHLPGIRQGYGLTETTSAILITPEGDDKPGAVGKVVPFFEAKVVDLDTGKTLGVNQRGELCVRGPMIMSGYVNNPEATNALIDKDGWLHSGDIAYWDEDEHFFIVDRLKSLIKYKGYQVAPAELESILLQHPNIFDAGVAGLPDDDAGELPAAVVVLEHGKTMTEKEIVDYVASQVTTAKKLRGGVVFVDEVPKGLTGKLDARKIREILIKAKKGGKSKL
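Purified P. pyralis luciferase, 10 nM final, with Km-level 10 uM D-luciferin and 10 uM ATP in 50 mM Tris acetate pH 7.5, 10 mM Mg acetate, 0.01% Tween-20, 0.05% BSA; 6-point qHTS titration about 60 µM downward; luminescence read.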
Rab9 promoter act = activates the Rab9 promoter. Huh7 Rab9 promoter-luciferase reporter, luminescence, 24 h. Potency, µM (series often up to 9.22 µM), for the others: at the top dose activation, negative = inhibition, hits mostly activators. 320,000 compounds, 2.8% hits; note: % of control where 0% means no effect; nearly all actives have a fitted effect of over 60% in size
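Huh7 cells stably carrying Rab9 promoter–luciferase reporter, plated 1500 cells/well, compound added after 2 h and incubated 24 h at 37 °C; luciferase luminescence then read after 10 min with detection reagent.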
KinaseGlo FLuc = Kinase-Glo luciferase inhibition (counter-screen) | Q27757 | Kinase-Glo luciferase, ATP luminescence, 8 min | Potency, µM (series often up to 38.3 µM), without a hit: top-dose activity change, negative = inhibition, usual class: inhibitors | 200,000 compounds, 0.28% hits | AID 1379; note: % is set by controls: 0 for no effect and ±100 for the full control effect; nearly all actives have a fitted effect of over 60% in size
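Compounds were added to a substrate mix at pH 7.2 (50 mM imidazole, 10 uM ATP, within the enzyme's linear range), followed by Kinase-Glo detection reagent; luminescence was measured after 8 minutes at ambient temperature.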
SMN2 splice enh = enhancers of SMN2 splice variant expression; HEK293 SMN2-luciferase splicing reporter, luminescence, 30-36 h; Potency, µM (top dose mostly 46.1 µM), without a hit: at the highest dose activity change, positive = activation, actives largely listed as activators; 210,000 compounds, 2.8% hits; note: % of control where 0% means no effect; nearly all actives have a fitted effect of over 55% in size
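HEK293 cells carry an SMN2 […]–luciferase reporter in which exon 7 inclusion puts luciferase in frame. Cells were plated 10-12 h before compound addition, then incubated 30-36 h at 37C. ONE-Glo luminescence was read; sodium butyrate at 4.5 mM final served as control.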
NPC1 prom act = NPC1 promoter activation; Huh7 NPC1 promoter luciferase reporter, 24 h; Potency, µM (doses to about 9.22 µM), for inactives: at the highest dose activation, hits mostly activators; 320,000 compounds, 2.4% hits; note: % of control where 0% means no effect; nearly all actives have a fitted effect of over 60% in size
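Luciferase expression driven by the NPC1 promoter was measured in stably transfected Huh7 cells after a 24 h compound incubation, using a luciferase reagent and a luminescence read.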
ELG1 genotoxic = genotoxicity induction in ELG1-luciferase HEK293T cells. 330,000 compounds, 1.3% hits. Potency, µM (titrated, usually from 46 µM), for inactives: at the top dose activity change, positive = activation, usual class: activators. HEK293T ELG1-luciferase reporter, luminescence, 16 h. AID 504466; note: % of control where 0% means no effect; nearly all actives have a fitted effect of over 60% in size
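Step 1: seed 2,000 HEK293T ELG1-luciferase cells per well. Step 2: add compound or DMSO, incubate 16 hr at 37 °C. Step 3: ONE-Glo, 30 min at room temperature, read luminescence.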
An asterisk follows results filed as active; u = inconclusive; x = no result shown; [ ] = remark or other dose. Only some compounds are listed: those with a hit (about 7.5% of all), similar ones and a draw of the others. Calls come from the whole dose curve; as a rule, active = well fitted curve in the direction sought with a large enough effect; inconclusive = small, poorly fitted or top-dose-only effect, or another doubt; inactive = no such curve, though single readings can be large; an effect the other way counts as inactive or inconclusive. Potency is the fitted concentration of half-maximal effect.

SMILES	FLuc counter	Rab9 promoter act	KinaseGlo FLuc	SMN2 splice enh	NPC1 prom act	ELG1 genotoxic
CN(C)c1cccc(C(=O)NC2CCCCCC2)c1	13.5µM*	3.16µM*	-0.6%	12.6µM*	u	18.4µM*
CN(C)/C=C1\SC(=S)N(c2ccc(F)cc2)C1=O	-15.2%	20.3%	x	x	10.5%	11.8%
O=C(c1cc(-c2ccc(O)cc2)on1)N1CCN(c2ccc(F)cc2)CC1	u	-0.6%	x	x	-0.1%	-3.0%
CCCC(=O)Nc1nc(-c2ccc3c(c2)OCCO3)cs1	6.01µM*	3.16µM*	2.2%	8.91µM*	1.78µM*	2.59µM*
CN1C(=O)Cc2cc(S(=O)(=O)CCC(=O)Nc3ccc(Cl)cc3)ccc21	-1.7%	x	x	x	x	x
Cc1cccc(-n2c(=O)c3c(c4cc(C)ccc4n3C)n(Cc3ccccc3F)c2=O)c1	1.0%	x	x	x	x	x
CCn1c(COc2ccccc2C)nc2ccccc21	10.7µM*	25.0%	-11.2%	u	28.1%	u
COc1ccc(C)cc1-n1cnc2cc(C(=O)NC3CCCCCC3)ccc21	-5.7%	x	x	x	x	x
COc1cc(C(=O)Nc2ccc3nc(N4CCN(C)CC4)cc(C)c3c2)cc(OC)c1OC	23.9µM*	-1.3%	x	x	5.3%	10.7%
CC(=O)c1sc2nc(-c3cccs3)ccc2c1N	7.57µM*	3.55µM*	-0.9%	u	18.4%	11.6µM*
COc1cccc(C(=O)O/N=C(\N)c2ccc([N+](=O)[O-])cc2)c1OC	10.7µM*	10.2%[1.84 µM]	-4.1%	u	u	u
COc1ccc(-c2cn3c4c(sc3n2)CCCC4)cc1	0.213µM*	0.501µM*	-6.4%	1.26µM*	1µM*	u
O=C(CC1C(=O)NCCN1CC1CCCCC1)NCc1ccc(F)cc1F (stereo unspecified)	u	2.82µM*	-4.2%	x	2.82µM*	u
CCn1c(SCC(=O)Nc2cc(C(C)(C)C)nn2-c2ccccc2)nnc1-c1cccs1	1.5%	-13.8%	1.2%	-27.0%	-7.3%	-2.9%
CCOC(=O)Cc1csc(NC(=O)COc2ccccc2OCC)n1	-2.7%	5.6%	-5.0%	-5.1%	1.1%	0.8%
Cc1cccc(-n2c(=O)c3c(c4cc(C)ccc4n3C)n(CC(=O)N3CCCC3)c2=O)c1	-7.0%	x	x	x	x	x
CC(=O)c1cccc(NC(=O)c2cc(-c3ccco3)on2)c1	2.39µM*	3.5%	x	x	-3.4%	u
CCOC(=O)/C(C#N)=C/c1ccc(OC)c(OC)c1	1.5%[2.3 µM]	-0.8%	3.8%	x	-3.6%	-1.0%
COCCNC(=O)/C(C#N)=C/c1ccc(SC)cc1	19µM*	-1.5%	-1.1%	1.5%	-4.6%	u
COc1ccc(CNc2ccc3c(c2)ncn3C)cc1OC	0.7%	15.3%	x	x	-14.5%	9.2%
O=C(CSc1ccccc1)N1CCN(c2ccccc2)CC1	u	20.1%	0.8%	u	17.2%	7.5%
O=C(Nc1nc2ccccc2c(=O)s1)c1ccc(F)cc1Cl	3.79µM*	0.3%	x	x	7.6%	0.2%
Cc1ccc(-c2nn3c(C)nnc3c3ccccc23)cc1S(=O)(=O)N(C)CCO	1.0%	-1.1%	0.7%	u	-3.0%	18.4µM*
O=C(O)c1ccccc1C(=O)Nc1ccccn1	3.2%	5.2%	2.0%	-5.2%	-8.2%	6.4%
Cc1ccc(Nc2nnc(SCC(=O)NCc3ccco3)s2)cc1	13.5µM*	5.6%	-8.2%	8.2%	20.9%	1.0%
SMILES	FLuc counter	Rab9 promoter act	KinaseGlo FLuc	SMN2 splice enh	NPC1 prom act	ELG1 genotoxic
O=C(CC(Nc1ccc(F)cc1)C(=O)O)c1ccccc1 (stereo unspecified)	1.07µM*	1.26µM*	-11.8%	12.6µM*	1.12µM*	1.03µM*
CC(O)/C=C/c1ccc2ccccc2n1 (stereo unspecified)	16.9µM*	14.8%	-6.2%	15.8µM*	0.7%	5.7%
Cn1cc(C(=O)O)c(=O)c2cc(S(=O)(=O)N3CCOCC3)ccc21	-4.2%	x	x	x	x	x
Cc1nc2ccccc2c(=O)n1-c1ccc(NC(=O)C(F)(F)F)cc1	-4.4%	x	x	x	x	x
CC1(C)O[C@H]2[C@@H](O1)[C@@H](C(=O)Nc1ccc(F)c(F)c1)O[C@@H]1OC(C)(C)O[C@@H]12	-1.0%	x	x	-6.0%	x	x
CCOc1ccc(N(CC(=O)Nc2ccc(C)c(C)c2)S(C)(=O)=O)cc1	10.7µM*	u	x	x	2.82µM*	u
Cc1ccc(O)c(-c2cc(C(=O)Nc3cccnc3)[nH]n2)c1	5.36µM*	2.24µM*	x	x	2.82µM*	u
